# High-throughput results deposited in PubChem by National Center for Advancing Translational Sciences (NCATS).
# A selection: hits, their analogues and other compounds. The true share with any hit is near 19%.
# IL1B secr inh – inflammasome signaling inhibition, IL-1 beta readout; activity change, % at 57.5 µM; 360,000 compounds, 4.7% hits; THP-1 LPS/ATP IL-1B secretion, AlphaLISA, 16 h; stronger effect = lower value; in the data active = activity change below about -50%; inconclusive = mostly about -30% to -49%
#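 THP-1 cells pretreated 1 hr with compounds (up to 57.5 uM final), then stimulated with LPS (250 ng/mL final) plus ATP (1.25 mM final); secreted IL-1B measured by AlphaLISA after 16 hr, decreased signal indicating inhibition.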
# TDP1 cell noCPT – qHTS for Inhibitors of human tyrosyl-DNA phosphodiesterase 1 (TDP1): qHTS in cells in absence of CPT | DT40 Tdp1-/- hTDP1 cells, no CPT, ATP luminescence, 48 h | Potency, µM (doses to about 46.2 µM), inactives show at the top dose activity change, negative = growth inhibition, hits mostly inhibitors | 420,000 compounds, 15% hits; also: potency is read from the fitted curve at half-maximal effect; nearly all actives have a fitted effect of over 55% in size
#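 Seeded 400 DT40-hTDP1 cells/well (vehicle DMSO, no 20 nM CPT); pinned compounds; ≥48 hr at 37 °C; CellTiter-Glo luminescence as viability measure.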
# HT1080 IDH1KD tx – kills HT-1080 cells with IDH1 knockdown. HT-1080 IDH1 knockdown viability, ATP luminescence, 48 h. Potency, µM (doses to about 46.1 µM), for the others: at the top dose activity, negative = toxicity, actives largely listed as cytotoxic. AID 686971. 360,000 compounds, 2% hits;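 also: potency is read from the fitted curve at half-maximal effect; 0% = DMSO wells and -100% = cell-free medium wells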
#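 % activity derives from luminescence (CellTiter-Glo), normalised to DMSO and no-cell wells. HT-1080-IDH1KD cells, 750/well, had 48 h compound exposure at 37 °C.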
# HT1080-NT tox – kills 2HG-producing HT-1080-NT fibrosarcoma cells | HT-1080-NT fibrosarcoma viability, CellTiter-Glo ATP luminescence, 48 h | Potency, µM (titrated, usually from 46.1 µM), for inactives: at the top dose activity, negative = less viability, usual class: cytotoxic | 360,000 compounds, 1.6% hits;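 also: NT is the 2HG producing partner of a matched IDH1 knockdown line; potency is read from the fitted curve at half-maximal effect; 0% = DMSO-treated cells and -100% = media-only wells without cells; nearly all actives have a fitted effect of over 55% in size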
#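 Viability of the 2HG-overproducing fibrosarcoma line after 48 hours of compound exposure at 37 degrees C was determined by luminescence with CellTiter-Glo, and concentration-effect curves were then fitted and categorized.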
# DT40 TDP1 CPT – growth inhibition of DT40 Tdp1-/-;hTDP1 cells with camptothecin (screen for TDP1 inhibitors); chicken DT40 Tdp1-/-;hTDP1 cells + 20 nM CPT, ATP luminescence, 48 h; Potency, µM (highest dose often 46.2 µM), inactives show at the top dose activity change, negative = growth inhibition, hits mostly inhibitors; 420,000 compounds, 12% hits; AID 686979; also: potency is read from the fitted curve at half-maximal effect; nearly all actives have a fitted effect of over 55% in size
#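 Chicken DT40 Tdp1-/- cells complemented with human TDP1, 400 cells/well, exposed to compounds plus 20 nM camptothecin for at least 48 h at 37 C; viability read as ATP content by CellTiter-Glo luminescence.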
# ELG1 repair inh – ELG1-dependent DNA repair inhibition; 330,000 compounds, 2.3% hits; HEK293T ELG1-luciferase reporter, luminescence, 16 h; DNA damage induced by 5-fluorouridine; Potency, µM (doses to about 46.1 µM), for the others: at the top dose activity change, negative = inhibition, hits mostly inhibitors; AID 504467; also: potency is read from the fitted curve at half-maximal effect; nearly all actives have a fitted effect of over 55% in size
#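 DMSO vehicle served as the neutral condition. Each well held 2,000 cells given 5-fluorouridine plus compound; after 16 hr at 37 °C/5% CO2, ONE-Glo was added and luciferase measured 30 min later.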
# The depositor's hits bear a star; ? = inconclusive; . = no result shown. Unless noted, calls follow the shape of the dose curve; as a rule, active = well fitted curve in the direction sought with a large enough effect; inconclusive = small, poorly fitted or top-dose-only effect, or another doubt; inactive = no such curve, though single readings can be large; an effect the other way counts as inactive or inconclusive. Unless noted, % is scaled to controls: 0 for no effect and ±100 for the full control effect.
SMILES,IL1B secr inh,TDP1 cell noCPT,HT1080 IDH1KD tx,HT1080-NT tox,DT40 TDP1 CPT,ELG1 repair inh
Cc1oc(=O)c(NC(=O)c2cccc(Cl)c2)cc1C(=O)c1ccccc1,?,21µM*,?,?,29µM*,?
COc1ccccc1NC(=S)N1CCNC(=O)C1CC(=O)Nc1cccc(C)c1 (configuration not stated),-14,17%,-3%,-11%,5%,5%
O=C(/C=C/c1ccco1)Nc1cccnc1,-15,11%,21%,24%,5%,?
CCc1ccc(N2CCN(C(=O)c3ccc(OC)c(OC)c3)CC2)cc1,0,13µM*,-3%,9%,?,?
COc1ccc(C2COc3cc(O)ccc3C2)c(OC)c1O (configuration not stated),-14,16µM*,?,?,18µM*,.
CCOc1ccc(CN(C)C(=O)CNC(=O)Cc2cccc3ccccc23)cc1,-4,23µM*,-1%,2%,?,-3%
COc1ccc(Cl)cc1C=CC=NNS(=O)(=O)c1ccc(C)cc1,-4,16µM*,7%,9%,18µM*,.
Nc1cc(=O)nc(SCC(=O)Nc2ccc(F)cc2)n1CCc1ccccc1,.,-16%,.,.,1%,.
O=C(Cn1cc(S(=O)(=O)N2CCN(c3ccccc3F)CC2)c2ccccc2c1=O)Nc1ccc(F)cc1Cl,.,-12%,.,.,-1%,.
COCCCn1c(SCC(=O)OC2CCCCC2)nnc1-c1ccco1,-3,-17%,-1%,0%,-11%,23%
CC(C)CN1CCc2nc(N3CCN(C)CC3)ncc2C1,.,-24%,.,.,-13%,.
O=C1CCCC(O)=C1C=Nc1ccc(O)cc1,-4,26µM*,-2%,-1%,?,1%
CCC(c1nnnn1-c1ccc2c(c1)OCCO2)N1CCN(C)CC1 (configuration not stated),11,-23%,6%,19%,7%,.
COc1cc(OC)c(OC)cc1/C=C/c1ccc2ccccc2n1,.,14µM*,.,.,11µM*,.
COc1cc(OC)cc(C(=O)N[C@H](C(=O)NC2CCCc3ccccc32)C(C)C)c1 (some centres not stated),16,16µM*,-4%,0%,?,-19%
CCCc1nc2oc3c(OC)ncnc3c2c2c1COC(C)(C)C2,-8,21µM*,4%,4%,?,?
Cc1ccc(N(C)S(=O)(=O)c2ccc(-c3cnc(C4CC4)o3)cc2)cc1,56,0.018µM*,?,?,0.029µM*,6%
Cc1cc(C)n2nc(C(=O)OCCOc3ccc(F)cc3)nc2n1,-50*,5%,14%,23%,-7%,12%
O=C(Nc1nc2ccccc2n1Cc1ccc(Cl)cc1)c1ccco1,-3,-27%,-13%,-12%,?,?
CC(C)(C)OC(=O)N1CCN(C(=O)c2[nH]cnc2C(=O)Nc2nccs2)CC1,9,-10%,17%,?,1%,10%
COc1ccccc1-c1c(C)nn2c(N3CCC(C(N)=O)CC3)cc(C)nc12,-12,-14%,6%,0%,-4%,6%
COC(=O)Cc1ccc2sc(-c3ccccc3)nc2c1,0,-29%,-25%,-19%,-20%,?
Cc1ccc(C(O)c2ncc(-c3ccc(F)cc3)[nH]2)c(C)c1 (configuration not stated),-10,?,6%,-18%,?,.
CC(=O)c1cccc(NC(=O)c2nc(-c3ccccc3)oc2C)c1,-19,15µM*,-3%,4%,?,?
CNC(=O)c1nc(C)n(-c2ccc(Cl)cc2Cl)n1,7,?,-15%,1%,12µM*,3%
SMILES,IL1B secr inh,TDP1 cell noCPT,HT1080 IDH1KD tx,HT1080-NT tox,DT40 TDP1 CPT,ELG1 repair inh
CN(C)C(=O)[C@@H]1C[C@@H](Sc2nc3ccccc3[nH]2)CN1Cc1ccnc2ccccc12,.,15µM*,.,.,16µM*,.
O=c1[nH]nc(-c2ccc(OCc3ccc(Cl)cc3Cl)cc2)o1,-17,21%,19%,14%,-4%,6%
COc1ccc(Cc2c(Cl)ncnc2Cl)cc1,-111*,?,-9%,-2%,-15%,?
O=C1Nc2cc(C(=O)NCCN3CCCCCC3)ccc2S/C1=C/c1ccccc1F,-102*,3.7µM*,?,?,7.3µM*,.
O=C(Nc1ccccc1O)c1csc2c1CCCC2,-12,?,-20%,-22%,?,?
CC(=O)N1CCc2c(sc3c2c(=O)n(Cc2ccccc2)c(=O)n3Cc2ccccc2F)C1,.,21µM*,.,.,21µM*,.
C/C(Cl)=C/Cn1c(NCCN(C)C)nc2c1c(=O)n(C)c(=O)n2C,-28,-4%,-1%,0%,-1%,2%
Cc1cccc2sc(N(CCCN(C)C)C(=O)c3nc4ccccc4s3)nc12,-1,13µM*,-1%,1%,13µM*,1%
O=C(Nc1cc(Cl)cc(Cl)c1)c1coc(=O)c(Br)c1,.,12µM*,2%,0%,1.6µM*,16%
NC(Cc1ccccc1)c1csc(Nc2ccc(C(=O)c3ccccc3)cc2)n1 (configuration not stated),-69*,8.2µM*,?,?,15µM*,.
CC(C)(C)OC(=O)N1CCC(c2cc(=O)n3[nH]c(-c4ccc(Cl)cc4)cc3n2)CC1,5,23µM*,3%,15%,21µM*,?
Cc1ccc(OCCCCNC2CCCC(C)C2C)c(C)c1 (configuration not stated),-95*,7.3µM*,?,21µM*,8.2µM*,?
COc1cc(/C=C(\C#N)c2nc3ccccc3[nH]2)cc(Cl)c1OCc1ccccc1Cl,.,18µM*,.,.,7.3µM*,.
CCN(CC)c1ccc(-c2nc(-c3ccco3)no2)cc1[N+](=O)[O-],.,26µM*,.,.,?,.
